Data on 69 compounds can be found in the antibiotic and cytotoxicity screens of Wong et al. (2023).

Out of some 39,000 compounds screened, about 3,300 (8.5%) were called active. Only a selection was taken, and actives are over-represented in it overall.

This experiment deals with HepG2. Briefly: cytotoxicity call (relative viability < 0.9). The following applies: 10 µM.
As for `O=C(C[C@H]1C=C[C@H](NC(=O)c2ccncc2)[C@H](CO)O1)NCc1ccncn1`, the cytotoxicity call is “inactive”.
Under `C[C@@H]1CN([C@@H](C)CO)C(=O)Cc2cc(NC(=O)CCC(F)(F)F)ccc2O[C@H]1CN(C)Cc1ccc(-c2ccccc2)cc1` stands “inactive”; under `CCNC1CC(N)C(OC2OC(CN)=CCC2N)C(O)C1OC1OCC(C)(O)C(NC)C1O.O=S(=O)(O)O.O=S(=O)(O)O` (centres undefined), “inactive”.
On to `O=C(C[C@H]1CC[C@@H]2[C@H](COC[C@H](O)CN2Cc2cccc(C(F)(F)F)c2)O1)NCCc1ccncc1`, for which the cytotoxicity call is “inactive”.
As for `C[C@@H]1CCCCO[C@H](CN(C)Cc2ccncc2)[C@@H](C)CN([C@H](C)CO)C(=O)c2cc(NC(=O)Nc3ccc4c(c3)OCO4)ccc2O1`, the cytotoxicity call is “inactive”.
Under `COc1ccc(S(=O)(=O)Nc2ccc3c(c2)C(=O)N([C@H](C)CO)C[C@@H](C)[C@H](CN(C)Cc2ccc(Cl)c(Cl)c2)OCCCC[C@@H](C)O3)cc1` stands “active”; under `C[C@@H]1CCCCO[C@@H](CN(C)C(=O)Nc2ccc(F)cc2)[C@@H](C)CN([C@@H](C)CO)C(=O)c2cc(NC(=O)NC3CCCCC3)ccc2O1`, “active”; under `Cc1cc(C(F)(F)F)cc(Cl)n1`, “inactive”.
Under `C[C@H]1CN([C@@H](C)CO)S(=O)(=O)c2ccc(C#Cc3ccccc3)cc2O[C@@H]1CN(C)C(=O)c1ccccn1` stands “inactive”; under `COc1ccccc1S(=O)(=O)N[C@H]1C=C[C@H](CC(=O)N2CCN(C)CC2)O[C@H]1CO`, “inactive”.
To `C[C@@H]1CN([C@H](C)CO)C(=O)c2cccc(NC(=O)c3nc4ccccc4s3)c2O[C@H]1CN(C)CC1CCCCC1` belongs “inactive”; to `COc1ccc(-c2cc(=O)c3c(O)cc(O[C@@H]4O[C@H](CO)[C@@H](O)[C@H](O)[C@H]4O[C@@H]4O[C@H](COC(C)=O)[C@@H](O)[C@@H](O)[C@H]4O)c(O)c3o2)cc1`, “inactive”.
Consider `COc1ccc(NC(=O)Nc2ccc3c(c2)[C@H]2C[C@H](CC(=O)NCc4ccncc4)O[C@@H](CO)[C@H]2O3)cc1`, for which the cytotoxicity call was “inactive”.
Under `C[C@H](CO)N1C[C@H](C)[C@@H](CN(C)Cc2ccc(C(=O)Nc3ccccc3N)cc2)Oc2c(NS(C)(=O)=O)cccc2C1=O` stands “inactive”; under `C[C@H](CO)N1C[C@H](C)[C@@H](CN(C)Cc2ccc(Cl)c(Cl)c2)Oc2c(NC(=O)CCCCCC(=O)Nc3ccccc3N)cccc2C1=O`, “inactive”; under `CN(C)Cc1cn(CC[C@H]2CC[C@H](NS(=O)(=O)c3ccccc3)[C@H](CO)O2)nn1`, “inactive”.
Under `CC(C)NC(=O)[C@@]1(C)c2ccccc2C(=O)N(Cc2cc(C(F)(F)F)cc(C(F)(F)F)c2)[C@H]1c1ccc(CO)cc1` stands “inactive”.
To `C[C@H]1CN([C@@H](C)CO)C(=O)c2cc(C#CC3CCCC3)cnc2O[C@@H]1CN(C)S(=O)(=O)c1cccc(F)c1` belongs “active”; to `COC(=O)[C@@]12CC[C@@H](C)[C@@H](C)[C@@H]1C1=CC[C@H]3[C@@]4(C)CC[C@@H](OC(C)=O)C(C)(C)[C@@H]4CC[C@@]3(C)[C@@]1(C)CC2`, “inactive”.
As to `C[C@@H]1CN([C@@H](C)CO)C(=O)c2cc(NC(=O)Cc3cn(C)c4ccccc34)ccc2O[C@H]1CN(C)Cc1ccc(Cl)c(Cl)c1`, the cytotoxicity call was “active”.
Under `COc1ccccc1NC(=O)N(C)C[C@H]1Oc2cc(Br)ccc2S(=O)(=O)N([C@@H](C)CO)C[C@H]1C` stands “inactive”; under `Cc1cc([N+](=O)[O-])nn1CC(=O)NC(C)C`, “inactive”.
Under `NCCSC12CC3CC(CC(C3)C1)C2` stands “inactive”; under `C[C@H]1CN([C@@H](C)CO)C(=O)c2cc(C#CCc3ccccc3)cnc2O[C@H]1CN(C)C(=O)C1CCOCC1`, “inactive”; under `COc1ccc(S(=O)(=O)N[C@@H]2CC[C@@H](CC(=O)N3CCC(Cc4ccccc4)CC3)O[C@@H]2CO)cc1`, “inactive”.
Under `CC(=O)O[C@@H]1[C@H](OC(C)=O)N(C)C(=O)N1C` stands “inactive”; under `C[C@H]1CN([C@@H](C)CO)C(=O)c2cccc(NC(=O)C3CC3)c2O[C@@H]1CN(C)S(=O)(=O)c1ccc(F)cc1`, “inactive”.
Regarding `C[C@H](CO)N1C[C@H](C)[C@@H](CN(C)Cc2ccccc2)OCCCC[C@H](C)Oc2ccc(NS(=O)(=O)c3ccc(Cl)cc3)cc2C1=O`, the cytotoxicity call is “inactive”.
Take `Cc1noc(C)c1S(=O)(=O)Nc1ccc2c(c1)C(=O)N([C@H](C)CO)C[C@@H](C)[C@H](CN(C)S(=O)(=O)c1ccccc1)O2`: the cytotoxicity call is “inactive”.
On to `C[C@H]1[C@H]2[C@H](Cc3ccccc3)NC(=O)[C@]23C(=O)N[C@H](Cc2ccccc2)C(=O)N2CCC[C@H]2C(=O)NC/C=C\C/C=C/[C@@H]3[C@@H]2O[C@]12C`, for which the cytotoxicity call is “inactive”.
To `Cc1noc(C)c1NC(=O)N[C@@H]1C=C[C@@H](CC(=O)NCCCN(C)C)O[C@H]1CO` belongs “inactive”; to `C[C@@H]1CN([C@@H](C)CO)C(=O)c2cccc(NC(=O)Nc3cccc4ccccc34)c2O[C@H]1CN(C)S(=O)(=O)c1ccc(F)cc1`, “inactive”.
To `Cc1noc(C)c1S(=O)(=O)Nc1ccc2c(c1)C(=O)N([C@@H](C)CO)C[C@@H](C)[C@@H](CN(C)Cc1ccccc1)OCCCC[C@H](C)O2` belongs “inactive”; to `C[C@H](N)c1ccc(Cl)cc1`, “inactive”.
Under `C[C@@H]1CN([C@@H](C)CO)C(=O)c2c(c3ccccc3n2C)-c2ccccc2CO[C@H]1CN(C)C(=O)Nc1cccc(Cl)c1Cl` stands “inactive”.
Regarding `Cc1ccc(S(=O)(=O)Nc2ccc3c(c2)C(=O)N([C@H](C)CO)C[C@H](C)[C@H](CN(C)CC2CCCCC2)OCCCC[C@H](C)O3)cc1`, the cytotoxicity call was “active”.
Under `C[C@H](CO)N1C[C@H](C)[C@@H](CN(C)CC2CCCCC2)Oc2ccc(NC(=O)CCCCCC(=O)Nc3ccccc3N)cc2C1=O` stands “active”; under `Cc1noc(C)c1NC(=O)Nc1ccc2c(c1)C(=O)N([C@H](C)CO)C[C@H](C)[C@H](CN(C)CC1CCCCC1)OCCCC[C@@H](C)O2`, “inactive”; under `Cc1[nH]c(=O)[nH]c(=O)c1CCC(=O)O`, “inactive”.
Under `C[C@H](CO)N1C[C@H](C)[C@H](CN(C)CC2CCCCC2)Oc2ccc(NC(=O)Nc3ccc(C(F)(F)F)cc3)cc2CC1=O` stands “active”; under `C[C@@H]1CN([C@@H](C)CO)C(=O)c2cc(NC(=O)CCCN(C)C)ccc2O[C@@H]1CN(C)Cc1ccccc1`, “inactive”; under `C[C@H](CO)N1C[C@H](C)[C@@H](CN(C)S(=O)(=O)c2ccc(F)cc2)Oc2ccc(NS(=O)(=O)c3ccccc3)cc2CC1=O`, “inactive”.
Under `CC(C)CC#Cc1ccc2c(c1)O[C@H](CN(C)C(=O)Cc1ccncc1)[C@H](C)CN([C@@H](C)CO)S2(=O)=O` stands “inactive”; under `C[C@H](CO)N1C[C@H](C)[C@H](CN(C)Cc2ccc(C(=O)Nc3ccccc3N)cc2)Oc2ccc(NS(=O)(=O)c3ccc(Cl)cc3)cc2C1=O`, “inactive”; under `O=C(C[C@H]1CC[C@@H](NC(=O)c2cnccn2)[C@H](CO)O1)NCc1ccccc1F`, “inactive”.
As for `Nc1nc2c(ncn2COCCO)c(=O)[nH]1`, the cytotoxicity call is “inactive”.
To `C[C@@H](NCCC(c1ccccc1)c1ccccc1)c1ccccc1` belongs “active”; to `C[C@H]1CN([C@@H](C)CO)S(=O)(=O)c2ccc(C#Cc3ccc(F)cc3)cc2O[C@@H]1CN(C)C(=O)CN(C)C`, “inactive”; to `C[C@H]1CN([C@@H](C)CO)C(=O)c2cc(-c3cccc(C(=O)N(C)C)c3)cnc2O[C@H]1CN(C)C(=O)Cc1ccccn1`, “inactive”.
To `C[C@H](CO)N1C[C@H](C)[C@@H](CN(C)C(=O)Nc2ccc(F)cc2)OCCCC[C@H](C)Oc2ccc(NC(=O)Nc3ccc(C(F)(F)F)cc3)cc2C1=O` belongs “inactive”.
To `C[C@@H]1CN([C@H](C)CO)C(=O)c2cccc(NC(=O)c3ccc(-c4nccs4)cc3)c2O[C@H]1CN(C)Cc1ccc(C(=O)Nc2ccccc2N)cc1` belongs “inactive”.
Take `C[C@@H]1CN([C@H](C)CO)C(=O)c2cccc(NS(=O)(=O)c3ccc(F)cc3)c2O[C@H]1CN(C)C(=O)Nc1ccc(C(F)(F)F)cc1`: the cytotoxicity call was “inactive”.
To `CCC1(O)C(=O)OCc2c1cc1n(c2=O)Cc2cc3cc(O)ccc3nc2-1` (centres undefined) belongs “inactive”; to `C[C@@H]1CN([C@H](C)CO)C(=O)Cc2cc(NC(=O)c3ccncc3)ccc2O[C@H]1CN(C)S(=O)(=O)c1cn(C)cn1`, “inactive”; to `N[C@@H](CCc1ccccc1Cl)c1ccc2c(c1)OCCO2`, “active”.
Turning to `C[C@H](CO)N1C[C@H](C)[C@H](CN(C)Cc2ccc(C(=O)Nc3ccccc3N)cc2)Oc2ccc(NC(=O)Nc3ccccc3)cc2CC1=O`, the cytotoxicity call was “inactive”.
Under `CC(=C/C(=O)O)/C=C/c1ccccc1` stands “inactive”.
Under `Cc1noc(C)c1S(=O)(=O)N(C)C[C@H]1OCCCC[C@@H](C)Oc2ccc(NC(=O)Nc3ccc(C(F)(F)F)cc3)cc2C(=O)N([C@@H](C)CO)C[C@H]1C` stands “inactive”; under `O=C(O)[C@@H]1CCCCN1`, “inactive”; under `CC(C)C#Cc1cnc2c(c1)C(=O)N([C@@H](C)CO)C[C@@H](C)[C@@H](CN(C)C(=O)c1ccc3c(c1)OCO3)O2`, “inactive”.
On to `COc1cc2c(cc1OC)CN(C(=O)[C@@H]1[C@H]3C(=O)O[C@H](c4ccccc4)[C@H](c4ccccc4)N3[C@H](c3ccc(O)cc3)[C@@]13C(=O)Nc1ccccc13)CC2`, for which the cytotoxicity call is “inactive”.
Under `Cc1ccc2nc(SCc3ccc4ccccc4c3)[nH]c2c1` stands “active”; under `C[C@@H]1CN([C@@H](C)CO)C(=O)Cc2cc(NC(=O)Cc3cn(C)c4ccccc34)ccc2O[C@@H]1CN(C)CC1CCCCC1`, “active”.
To `C[C@@H]1CN([C@@H](C)CO)C(=O)c2cc(NC(=O)Nc3ccccc3)ccc2O[C@@H]1CN(C)Cc1ccc(C(F)(F)F)cc1` belongs “active”; to `C[C@@H]1CN([C@H](C)CO)C(=O)c2cc(NC(=O)Nc3ccccc3)ccc2O[C@@H](C)CCCCO[C@@H]1CN(C)CC1CCCCC1`, “inactive”; to `COc1ccccc1CNC(=O)C[C@H]1C[C@H]2c3cc(NC(=O)c4ccc5c(c4)OCO5)ccc3O[C@H]2[C@@H](CO)O1`, “inactive”.
For the compound `C[C@H]1CN([C@@H](C)CO)C(=O)c2cccc(NC(=O)CCCCCC(=O)Nc3ccccc3N)c2O[C@H]1CN(C)CC1CCCCC1`, the cytotoxicity call is “inactive”.
To `CC(C)NC(=O)Nc1cccc2c1O[C@H](CN(C)Cc1ccc(-c3ccccc3)cc1)[C@H](C)CN([C@H](C)CO)C2=O` belongs “inactive”; to `O=C(O)c1cnns1`, “inactive”.
